PubChem BioAssay AID493194 (Broad Institute, 2011)
Potency and affinity values are given separately. Inconclusive results are not listed. Active and inactive are the calls of the source.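 How the source made its calls: active means a valid curve of falling signal whose half-effect concentration is at most ten times the top tested dose; inconclusive means flat curve at 30 to 70% inhibition, or poor fit; inactive means signal rise, flat within 30%, or potency beyond limit.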

These compounds were tested against Scavenger receptor class B member 1 (Mus musculus) (UniProt Q61009) (assay: mouse SR-BI DiI-HDL uptake blockers – ldlA[mSR-BI] cells, fluorescence, cherry pick, dose response (AID 493194;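 further: CHO cells lacking LDL receptor and overexpressing mouse SR-BI; cellular uptake of fluorescently labeled HDL measured as cell fluorescence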)). Conditions: CHO ldlA[mSR-BI] DiI-HDL uptake fluorescence, 3 h; series mostly up to 35 µM.
Sequence of Scavenger receptor class B member 1 (Mus musculus) (Q61009 whole entry, looked up): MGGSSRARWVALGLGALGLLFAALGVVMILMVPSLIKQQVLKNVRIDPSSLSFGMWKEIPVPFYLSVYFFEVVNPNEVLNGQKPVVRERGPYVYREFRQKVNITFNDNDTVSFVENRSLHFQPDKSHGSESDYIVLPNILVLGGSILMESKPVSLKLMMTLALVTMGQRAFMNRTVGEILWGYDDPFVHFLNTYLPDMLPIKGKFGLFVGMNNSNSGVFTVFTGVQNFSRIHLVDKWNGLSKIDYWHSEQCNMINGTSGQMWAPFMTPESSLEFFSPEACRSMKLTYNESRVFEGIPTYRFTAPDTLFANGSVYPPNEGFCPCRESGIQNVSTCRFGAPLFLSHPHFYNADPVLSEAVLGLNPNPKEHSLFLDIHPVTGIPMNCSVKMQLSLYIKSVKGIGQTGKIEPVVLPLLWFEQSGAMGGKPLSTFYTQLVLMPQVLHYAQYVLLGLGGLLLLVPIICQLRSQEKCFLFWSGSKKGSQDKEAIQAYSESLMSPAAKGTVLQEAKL

outcome, inactive:
CC(C)c1nnc(NC(=O)CCC(=O)N2CCN(C3c4ccccc4-c4ccccc43)CC2)s1, CC1CN(c2oc(COc3ccc(Cl)cc3Cl)nc2C#N)CC(C)O1 (stereo not drawn), COc1ccc(CCNC(=O)c2ccc3c(c2)N(Cc2ccc(C)cc2)CCS3)cc1OC, COc1cc(NC(=O)c2cc(-n3cnnc3)ccc2Cl)cc(OC)c1, CCC(C)c1ccccc1N1CC(C(=O)N2CCN(S(=O)(=O)c3cccc([N+](=O)[O-])c3)CC2)CC1=O (stereo not drawn), COCCN(Cc1cn(C)nc1-c1ccc(Oc2ccccc2)cc1)C(C)C, Cc1ccc(OCc2cc(C(=O)N3CCCC(O)C3)no2)cn1 (stereo not drawn), Cc1cc(C)cc(NC(=O)c2ccc3c(c2)CCN3S(C)(=O)=O)c1, CCOC(=O)c1[nH]c2c(c1C)C(=O)CC(c1ccc(F)cc1)C2 (stereo not drawn), Cc1cccc(NC(=O)C2(C)CC3c4ccccc4C2c2ccccc23)c1C (stereo not drawn), CS(=O)(=O)N1CCc2cc(-c3csc(NC(=O)Cc4ccccc4)n3)ccc21, COc1cc(/C=C/C(=O)Nc2cccc(S(=O)(=O)NC3=NCCCCC3)c2)ccc1OCC#N, COc1ccccc1CCc1nnc(CCC(=O)N(C)Cc2cccc3cnccc23)o1, Cc1c(C(=O)Nc2cccc(Cl)c2)c2ccccn2c1CCc1ccncc1, Cn1c(-c2ccsc2)c(-c2cccs2)c2cc(-c3ccc4cc[nH]c4c3)ccc21, CCOC(=O)CSc1c(-c2ccc(Cl)cc2)[nH]c2ccccc12, CCOc1ccc(OCCSc2nc3ccccc3n2CC(=O)O)cc1, CCC(C)C1/C=C\CC(NC(=O)OCC2c3ccccc3-c3ccccc32)CC(=O)N1Cc1ccccc1 (stereo not drawn), CC(=O)c1cccc(NC(=O)c2ccc3c(c2)CCN3S(=O)(=O)c2ccccc2)c1, O=C(NC1CC2CCCC(C1)N2C(=O)N1CCCCC1)C1CCCCC1 (stereo not drawn), CC(C)(C)OC(=O)N1CSC[C@H]1C(=O)NC[C@H](CC(=O)O)c1ccc(Cl)cc1, COc1ccc([C@H]2/C=C\CN(S(=O)(=O)c3cccc4cccnc34)[C@@H](C)C(=O)N2Cc2ccc(F)cc2)cc1, N#Cc1ccc(Nc2nc(-c3ccc(O)cc3O)cs2)cc1C(F)(F)F, COc1ccc(C2/C=C\CN(S(=O)(=O)c3ccc(C)cc3)CC(=O)N2Cc2ccc(F)cc2)cc1 (stereo not drawn), O=C(/C=C/c1ccco1)Nc1cccc(NC(=O)/C=C/c2ccco2)n1, COc1cc(OC)cc(C(=O)N[C@H](C(=O)Nc2nc(-c3cc(OC)ccc3OC)cs2)C(C)C)c1, COc1ccc(CN2CCN(C(=O)c3ccc(S(=O)(=O)NCc4ccco4)cc3)CC2)cc1, COc1ccc(C2/C=C\CN(S(=O)(=O)c3ccc4ccccc4c3)CC(=O)N2Cc2ccc(F)cc2)cc1 (stereo not drawn), O=C(Nc1ccc(-c2nc3ccccc3o2)cc1)c1cc(-n2cnnc2)ccc1Cl, CCSCC1COC(c2cccn2Cc2ccc(C)cc2)=N1 (stereo not drawn), COc1cc(OC)cc(C(=O)N[C@H](C(=O)OCC(=O)c2ccc3c(c2)NC(=O)CO3)C(C)C)c1, Cc1ccc(NC(=O)c2cc(S(=O)(=O)N3CCOCC3)c(Br)s2)cc1, CCNc1nc(Cl)nc(-c2cn(-c3ccccc3)c3ccccc23)n1, COc1ccc2c(c1)-c1c(sn(-c3ccc(OC)c(OC)c3)c1=S)C(C)(C)N2, COc1ccc(NC(=O)c2ccc3c(c2)CCN3S(=O)(=O)c2ccccc2)cc1, O=C(CSc1cn(CCNC(=O)c2cccs2)c2ccccc12)NCC1CCCO1 (stereo not drawn), Cc1ccc(C)c(N2CCN(CCCNC(=O)Cn3c(=O)c4cccn4c4cccnc43)CC2)c1, CCC(=O)Nc1ccccc1-c1nnn(CC(=O)N2c3ccccc3CC2C)n1 (stereo not drawn)
